# Compound activity from PubChem.
# MCL1 BIM primary = inhibitors of MCL1 binding to BIM-BH3, primary screen, biochemical, fluorescence polarization | Induced myeloid leukemia cell differentiation protein Mcl-1 (Homo sapiens), Q07820 | GST-MCL1 / FITC-Bim-BH3 fluorescence polarization | inhibition, % at 10.9 µM | actives 0.68% (n = 320,000);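 active means inhibition above the mean inhibition of all tested compounds plus 3 SD, set per campaign, cut at about 40% in these data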;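 further: 0% = DMSO wells and 100% = unlabeled Bim-BH3 peptide control; higher means more loss of mP so more displacement of Bim peptide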
# MEX-5 binding = MEX-5 zinc finger RNA-binding disruptors – biochemical, C. elegans, fluorescence polarization, MLPCN library, primary screen; actives 0.38% (n = 300,000); MEX-5/FITC-TCR2 RNA binding; active compounds read low; activity score (negative = inhibition of binding), % at 10 µM; Zinc finger protein mex-5 (Caenorhabditis elegans), Q9XUB2;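 active means inhibition past about -25% in most replicates, and total fluorescence under double the plate's negative control median, limit read from the data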;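 further: 0% = DMSO and -100% = 5 µM competing unlabeled TCR2 RNA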
# GLD-1 TGE inh = GLD-1/TGE RNA complex disruptors, primary screen, biochemical, fluorescence polarization; inhibition, % at 5.96 µM; purified GLD-1 + fluorescein TGE RNA; Female germline-specific tumor suppressor gld-1 (Caenorhabditis elegans), Q17339; AID 2280, 2010; actives 0.44% (n = 320,000);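 active means percent inhibition above a per-plate cutoff, the plate mean of test compounds plus 3 SD, cut at about 30% in these data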;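 further: 0% = DMSO wells with GLD-1 and probe and 100% = wells lacking GLD-1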
# Target sequence (Q17339 whole entry, looked up): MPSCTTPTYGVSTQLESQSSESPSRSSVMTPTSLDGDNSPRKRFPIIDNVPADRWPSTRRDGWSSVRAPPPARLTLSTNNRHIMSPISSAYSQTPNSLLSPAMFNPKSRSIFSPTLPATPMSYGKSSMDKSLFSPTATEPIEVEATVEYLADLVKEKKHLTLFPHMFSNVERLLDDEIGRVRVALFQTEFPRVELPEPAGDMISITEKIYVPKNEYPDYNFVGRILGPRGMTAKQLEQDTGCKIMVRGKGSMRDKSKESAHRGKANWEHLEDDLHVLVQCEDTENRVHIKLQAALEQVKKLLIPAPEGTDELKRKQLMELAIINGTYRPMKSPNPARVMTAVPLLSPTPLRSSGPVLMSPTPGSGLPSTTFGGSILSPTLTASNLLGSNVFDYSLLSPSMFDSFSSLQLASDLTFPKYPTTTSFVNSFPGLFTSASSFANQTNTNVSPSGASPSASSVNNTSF
# BCLXL inh = inhibitors of human Bcl-xL, primary screen, biochemical, fluorescence polarization, HTS | GST-Bcl-xL / FITC-Bim BH3 peptide fluorescence polarization | inhibition, % at 10.9 µM | actives 0.7% (n = 320,000);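 active means inhibition above the mean of all tested compounds plus 3 SD, cutoff set per campaign, cut at about 30% in these data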;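 further: 0% = DMSO wells and 100% = unlabeled Bim-BH3 peptide competitor; inhibitors lower millipolarization by displacing the labeled peptide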
# EBV gp42 inh = Epstein-Barr virus gp42 inhibitors, primary screen, biochemical, uHTS, fluorescence polarization. Fluorescence polarization binding assay, mP read-out. inhibition, % (tested at 21.74 µM). actives 0.42% (n = 220,000). Glycoprotein 42 (Epstein-Barr virus (strain AG876)), Q1HVG2; in the data active means inhibition above about 50%
# Target sequence (Q1HVG2 whole entry, looked up): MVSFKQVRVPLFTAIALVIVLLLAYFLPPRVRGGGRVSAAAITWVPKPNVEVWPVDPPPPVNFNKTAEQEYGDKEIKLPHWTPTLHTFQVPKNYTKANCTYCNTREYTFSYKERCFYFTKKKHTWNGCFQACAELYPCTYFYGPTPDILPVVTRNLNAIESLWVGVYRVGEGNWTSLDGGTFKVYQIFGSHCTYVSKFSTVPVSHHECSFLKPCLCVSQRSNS
# E coli Lon inh = inhibitors of E. coli Lon protease, primary screen, biochemical, fluorescence polarization; actives 0.42% (n = 360,000); purified E. coli Lon protease; AID 602123, 2011; inhibition, % at 7.94 µM; P0A9M0; in the data active means inhibition above about 13%, passing the limit was not always enough;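 further: 0% = enzyme with probe and DMSO and 100% = no enzyme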
# BCLXL inh confirm = Bcl-xL inhibitors blocking Bim BH3 binding, confirmation, counter-screen for MCL1 inhibitor project, biochemical, fluorescence polarization | shares compounds with MCL1 BIM primary | GST-Bcl-xL / FITC-Bim BH3 peptide FP binding | inhibition, % at 10.9 µM | actives 54% (n = 1,700) | AID 2166, 2009;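 active means inhibition above a cutoff equal to the mean inhibition of all tested compounds plus 3 SD, cut at about 30% in these data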;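 further: 0% = DMSO wells and 100% = unlabeled Bim BH3 control peptide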
# MCL1 inh confirm = inhibitors of MCL1 binding to BIM-BH3, confirmation, biochemical, fluorescence polarization, triplicate. shares compounds with MCL1 BIM primary. GST-MCL1 / FITC-Bim-BH3 fluorescence polarization. inhibition, % at 10.9 µM. actives 61% (n = 1,700);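 active means inhibition above the average of all tested compounds plus 3 SD, cut at about 40% in these data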;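 further: 0% = DMSO wells and 100% = unlabeled Bim-BH3 control peptide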
# GLD1 RNA confirm = GLD-1/TGE RNA binding inhibitors, retest, confirmation, biochemical, fluorescence polarization, triplicate; GLD-1/FL-TGE RNA fluorescence polarization; actives 10% (n = 550); inhibition, % at 5.96 µM; shares compounds with GLD-1 TGE inh;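 active means average inhibition across triplicates above the hit cutoff set in the primary screen, cut at about 32% in these data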;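 further: 0% = GLD-1 with RNA probe and DMSO and 100% = wells lacking GLD-1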
# E coli Lon conf = E. coli Lon protease inhibitor retest, confirmation, biochemical, fluorescence polarization. shares compounds with E coli Lon inh. purified E. coli Lon. inhibition, % at 7.94 µM. actives 31% (n = 1,400); in the data active means inhibition above about 16%;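 further: 0% = enzyme with probe and DMSO and 100% = no enzyme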
# Numbers without * were called inactive; ? = inconclusive; nt = no result given; + = active, no number. Compounds with a hit are over-represented: about 1.5% of the library has one in this group of screens.
SMILES,MCL1 BIM primary,MEX-5 binding,GLD-1 TGE inh,BCLXL inh,EBV gp42 inh,E coli Lon inh,GLD1 RNA confirm,others
O=C1N=C(N2C=CC(=C3C=CNC=C3)C=C2)/C(=C/N=NC(=O)c2ccccc2O)S1,114.7*,-46.2*,81.2*,99.2*,nt,40.5*,nt,BCLXL inh confirm=84.0*;MCL1 inh confirm=114.0*;E coli Lon conf=40.6*
O=C1NC(=S)CN1c1ccccc1,78.8*,-14.9,69.1*,70.2*,3.3,32.7*,-2.6,BCLXL inh confirm=26.1;MCL1 inh confirm=29.9;E coli Lon conf=15.9
Cc1ccc(N2C(=O)C3C4CCC(O4)C3C2=O)c(OC(F)F)c1 (centres undefined),-0.3,nt,1.4,-6.2,nt,4.3,nt,
CC(=O)Nc1ccc(S(=O)(=O)NC(C)(C#N)C2CC2)cc1 (centres undefined),-0.3,-1.3,3.6,0.8,nt,-6.5,nt,
CCCCC1=CC2=C(c3ccco3)C(=O)C(C)(OC(=O)c3ccc(OC)cc3)C(=O)C2=CN1Cc1ccc2c(c1)OCO2 (centres undefined),8.8,-6.4,9.6,3.6,-0.2,-7.2,nt,
COc1ccc(CN2CC(=O)N3[C@H]4c5cc(C)ccc5OC[C@@H]4[C@H](c4ccccc4)[C@]3(C)C2=O)cc1,nt,nt,33.1*,nt,nt,7.4,14.6,
Cc1cc(/C=N/NC(N)=S)c(O)c(/C=N/NC(N)=S)c1,+,-4.0,189.0*,+,147.1*,+,nt,BCLXL inh confirm=189.4*;MCL1 inh confirm=+;E coli Lon conf=189.3*
CC(C)CCN1C(=O)c2cccc3c(N)ccc(c23)C1=O,+,nt,185.3*,172.8*,nt,+,nt,BCLXL inh confirm=145.4*;MCL1 inh confirm=164.3*;E coli Lon conf=142.8*
Cn1c(=O)c(NCCc2ccccc2)c2c3c(cccc31)C(=O)c1ccccc1-2,+,?,+,+,+,+,nt,BCLXL inh confirm=+;MCL1 inh confirm=+;E coli Lon conf=-456.9
Cc1cccc(OCCNc2ccc([N+](=O)[O-])cn2)c1,-4.2,-1.1,32.5*,1.9,-10.6,-1.2,5.4,
CCOc1cc(/C=C2/NC(=O)N(CC(=O)OC)C2=O)ccc1OC,-7.6,0.7,-4.2,-3.1,-2.2,-6.6,nt,
COC(=O)c1cc2c(C)c(C)c3ccccn3c-2c1C(=O)OC,115.3*,?,86.1*,111.7*,50.5*,21.7*,nt,BCLXL inh confirm=70.6*;MCL1 inh confirm=80.7*;E coli Lon conf=59.8*
Cc1ccnc(N2C(=O)c3cccc4c([N+](=O)[O-])ccc(c34)C2=O)c1,102.8*,-21.2,77.0*,88.3*,66.8*,53.2*,nt,BCLXL inh confirm=82.0*;MCL1 inh confirm=118.8*;E coli Lon conf=64.2*
Cc1ccc(-c2ccccc2NC(=O)CS(=O)CC(=O)Nc2ccc(C)c(Cl)c2)o1 (centres undefined),140.6*,-3.9,140.1*,119.1*,nt,113.7*,nt,BCLXL inh confirm=11.0;MCL1 inh confirm=15.3;E coli Lon conf=16.4*
CCn1c(CSc2nnc3ccccn23)nc2cc(C(=O)O)ccc21,110.4*,-20.7,95.5*,99.3*,83.0*,51.8*,32.0*,BCLXL inh confirm=64.3*;MCL1 inh confirm=86.0*;E coli Lon conf=42.0*
COc1ccc(-c2csc(NC(=O)c3ccc(OCC(=O)N4CCOCC4)c(OC)c3)n2)cc1OC,-5.1,0.4,-2.4,3.7,-4.4,0.3,nt,
CCCCC(=O)Nc1ccc(NCc2ccc(C)s2)cc1,-6.2,-1.7,38.4*,1.0,nt,-9.2,3.7,
O=C(COC(=O)c1ccc(Br)cc1)NCc1ccccc1,7.7,1.6,41.2*,6.4,-11.3,3.9,3.6,
Cc1ccc2nc(SCC(=O)Nc3nonc3C)[nH]c2c1,-1.2,6.4,14.7,-5.6,nt,5.1,nt,
Cc1cc(NC(=O)c2ccco2)ncc1NC(=O)CCc1ccccc1,8.4,-4.6,4.3,8.9,15.4,3.5,nt,
CCCCC(=O)Nc1ccc(C(N)=O)cc1,-2.4,1.3,-8.0,-2.5,-31.3,0.2,nt,
CC1(C)CC(=O)C(C(c2ccc(F)cc2)C2C(=O)CC(C)(C)CC2=O)C(=O)C1,0.9,-2.1,6.1,-1.8,-1.8,4.7,nt,
CN(C)c1ccc(C=C2C(=O)OC(C)(C(C)(C)C)OC2=O)cc1 (centres undefined),-13.4,-7.0,-13.6,-14.9,-192.4,-22.3,nt,
CCCNC(=O)c1onc(CSc2ccc(Cl)cc2)c1C(=O)NCCC(C)C,10.5,2.2,44.2*,8.2,nt,4.7,-6.0,
Cc1cc2n(n1)C(c1ccccc1)CC(c1ccc(Br)cc1)=N2 (centres undefined),4.2,nt,52.7*,13.1,39.1,60.1*,15.9,
SMILES,MCL1 BIM primary,MEX-5 binding,GLD-1 TGE inh,BCLXL inh,EBV gp42 inh,E coli Lon inh,GLD1 RNA confirm,others
COc1ccc([C@H]2CC(=O)C=C(c3ccc(C)c([N+](=O)[O-])c3)C2)cc1,-2.4,nt,0.1,-0.5,nt,2.6,nt,
COc1ccc(-c2ccc(C(=O)N3CCN(C)CC3)c3occc23)c(C)c1,nt,nt,nt,nt,nt,-1.5,nt,
COc1ccc(N=Nc2nc3ccc(Br)cc3n2C)cc1,+,-50.4*,176.1*,+,51.1*,+,nt,BCLXL inh confirm=88.1*;MCL1 inh confirm=115.8*;E coli Lon conf=91.7*
CCCSc1nnc(N2C(=O)C(O)=C(C(=O)c3ccco3)C2c2ccccc2F)s1 (centres undefined),25.1,?,20.2,22.6,nt,-10.8,nt,
CCCCN1C(=O)C(CC(=O)NCc2cccs2)CC(C(=O)N(CC)CC)=C1C (centres undefined),nt,nt,nt,nt,nt,1.8,nt,
CC(C)C[C@H]1COc2cccc(N3CCN(Cc4ccccc4F)CC3)c2S(=O)(=O)N1,nt,nt,nt,nt,nt,-0.5,nt,
COc1ccc(/C=N/N=C2/CC(C)(C)Cc3n[nH]c(=O)cc32)cc1,155.2*,-81.3*,120.4*,138.0*,70.4*,44.7*,nt,BCLXL inh confirm=49.5*;MCL1 inh confirm=63.4*;E coli Lon conf=20.9*
CC1=CC(=O)c2c(O)ccc(O)c2C1=O,138.5*,nt,74.5*,88.3*,116.3*,nt,32.6*,BCLXL inh confirm=102.5*;MCL1 inh confirm=141.7*
COc1cccc(C(=O)NCCSCc2c(F)cccc2Cl)c1,1.8,1.9,5.6,5.6,nt,3.4,nt,
CCOC(=O)C1CCCN(C(=O)C2c3ccccc3Oc3ccccc32)C1 (centres undefined),+,-6.6,188.5*,+,-1.8,+,nt,BCLXL inh confirm=42.0*;MCL1 inh confirm=55.4*;E coli Lon conf=36.4*
COC(=O)c1cc2c(C)cc3ccc(C)cn3c-2c1C(=O)OC,98.6*,-12.8,54.7*,92.6*,87.9*,40.2*,41.3*,BCLXL inh confirm=74.7*;MCL1 inh confirm=97.6*;E coli Lon conf=78.0*
CCCOc1ccc(-c2c(C(=O)N/N=C(\C)c3cccnc3)nnn2-c2nonc2N)cc1,-5.0,-2.2,0.3,0.4,nt,-0.4,nt,
CC(=O)Nc1cccc(Oc2nc(-c3ccccn3)nc3ccccc23)c1,-3.8,-34.7*,31.2*,1.0,-1.7,-1.0,-3.3,
COc1ccc(-c2c(-c3cc(OC)cc(OC)c3)n(C)c3ccc(Br)cc23)cc1,6.0,nt,10.6,4.2,nt,-5.5,nt,
